Mtb FBA inh: Mtb fructose-bisphosphate aldolase inhibition. P9WQA3. purified M. tuberculosis FBA, fluorescence read-out. inhibition, % at 1 µM. hit rate 2.3% among 360,000. AID 588726
Target sequence (P9WQA3 whole entry, looked up): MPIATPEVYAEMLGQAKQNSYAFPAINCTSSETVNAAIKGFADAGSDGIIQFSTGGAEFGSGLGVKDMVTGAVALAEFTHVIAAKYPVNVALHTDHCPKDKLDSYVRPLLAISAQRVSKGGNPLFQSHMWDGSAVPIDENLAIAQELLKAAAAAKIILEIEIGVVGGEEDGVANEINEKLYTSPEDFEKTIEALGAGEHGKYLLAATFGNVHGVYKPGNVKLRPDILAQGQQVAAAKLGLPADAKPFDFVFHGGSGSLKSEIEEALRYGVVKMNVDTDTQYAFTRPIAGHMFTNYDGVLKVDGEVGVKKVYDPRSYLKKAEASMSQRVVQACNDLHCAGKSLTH
Mtb BioA inh: BioA (M. tuberculosis) enzyme inhibition; purified M. tuberculosis BioA enzyme, plate reader; inhibition, % at 9.99 µM; hit rate 0.096% among 360,000; AID 602481; in the data active = inhibition above about 40%; inconclusive = no clear call, values can overlap the other calls
FadD28 binding: blocks FadD28 binding to the bisubstrate probe | inhibition, % at 12.5 µM | fluorescence polarization | AID 588549 | hit rate 0.22% among 360,000; in the data active = inhibition above about 8.5%, passing the limit was not always enough; inconclusive = no clear call, values can overlap the other calls
GDH-TPI counter-1: inhibits GDH-TPI coupling enzymes, artifact for Mtb FBA screen | GDH-TPI coupled enzyme counterscreen, NADH absorbance | inhibition, % at 4.8 µM | hit rate 1.2% among 360,000 | AID 588335; in the data active = inhibition above about 30%
SARS 3CLpro inh: SARS-CoV 3CLpro protease inhibition; hit rate 0.14% among 290,000; inhibition, % at 6 µM; P0C6X7; recombinant SARS-CoV 3CLpro, quenched FRET peptide cleavage; in the data active = inhibition above about 12%
Mtb FBA confirm: confirmation of M. tuberculosis fructose-bisphosphate aldolase inhibitors; shares compounds with Mtb FBA inh; purified M. tuberculosis FBA, fluorescence read-out; inhibition, % at 1 µM; hit rate 78% among 5,600
GDH-TPI counter-2: inhibits GDH-TPI coupling enzymes, flagging Mtb FBA hits; inhibition, % at 1 µM; shares compounds with Mtb FBA inh; hit rate 81% among 5,600; GDH-TPI coupled enzyme counterscreen, fluorescence; in the data active = inhibition above about 10%
Each line names hits and unclear results; the compound was inactive in the other large screens (follow-up assays come after a bar, where shown). Rows were chosen to be rich in hits. Some 3.1% of all compounds tested hit in one or more screens of this group. Rule as the data show it, unless noted: active = inhibition above about 27%; inactive = the rest.

Cn1ccc2c(-c3ccc(C(F)(F)F)cc3)cc3c(c21)C1CCC3C1 (stereo not given)	Mtb FBA inh 34.5 (no result: GDH-TPI counter-1, SARS 3CLpro inh) | Mtb FBA confirm 56.0 | GDH-TPI counter-2 47.0
c1ccc(-c2nc3c4ccccc4ccn3c2CN2CCOCC2)cc1	none
CC(C)NC(=O)Nc1ccc2c(c1)C(=O)N([C@@H](C)CO)C[C@@H](C)[C@H](CN(C)Cc1ccncc1)OCCCC[C@H](C)O2	none (no result: Mtb FBA inh, FadD28 binding, GDH-TPI counter-1, SARS 3CLpro inh)
Cc1cc(C)nc(-n2ncc3c2CC(c2cccc(Cl)c2)CC3=O)n1 (stereo not given)	Mtb FBA inh 29 | Mtb FBA confirm 75 | GDH-TPI counter-2 56
CCOCCCNC(=O)c1cc2c(-c3ccc(Cl)cc3)nn(C)c2s1	Mtb FBA inh 63 | Mtb FBA confirm 71 | GDH-TPI counter-2 55
O=C(CCN1CCCCC1)NCC[C@@H]1CC[C@@H](NC(=O)C2CCOCC2)[C@H](CO)O1	none (no result: Mtb FBA inh, FadD28 binding, GDH-TPI counter-1, SARS 3CLpro inh)
N#Cc1c(-c2ccccc2)c(C#N)c2nc3ccccc3n2c1N	Mtb FBA inh 83 (no result: Mtb BioA inh) | Mtb FBA confirm 91 | GDH-TPI counter-2 67
CN(Cc1ccccn1)C(=O)CC1C(=O)NCCN1Cc1cccc(Oc2ccccc2)c1 (stereo not given)	Mtb FBA inh 32 (no result: Mtb BioA inh) | Mtb FBA confirm 165 | GDH-TPI counter-2 122
CC(=O)Oc1ccc(-c2cc3ccccc3oc2=O)cc1	Mtb FBA inh 75, GDH-TPI counter-1 37 (no result: SARS 3CLpro inh) | Mtb FBA confirm active | GDH-TPI counter-2 active
COc1cccc(CNC(=O)COC(=O)/C=C/c2ccc(SC)cc2)c1	Mtb FBA inh 37 (no result: SARS 3CLpro inh) | Mtb FBA confirm active | GDH-TPI counter-2 active
Cc1cc(-c2cc(C(=O)O)c3ccccc3n2)c(C)s1	none (no result: Mtb BioA inh)
CCN(CC)C(=O)[C@H]1C[C@H](CC(=O)NCCc2ccccn2)C(=O)N2CCc3c([nH]c4cc(-c5ccco5)ccc34)[C@]12C	Mtb FBA inh 40 (no result: SARS 3CLpro inh) | Mtb FBA confirm 52 | GDH-TPI counter-2 44
Cc1ccc(C)c(N(C(=O)c2snc(C(N)=O)c2N)C(C(=O)NCC2CCCO2)c2ccc(C)o2)c1 (stereo not given)	Mtb FBA inh 37 (no result: Mtb BioA inh) | Mtb FBA confirm 54 | GDH-TPI counter-2 48
CCCc1nc2oc(C(=O)OCC)c(N)c2c2c1COC(C)(C)C2	Mtb FBA inh 59 | Mtb FBA confirm 92 | GDH-TPI counter-2 89
O=C(Nc1ccc(F)cc1)Nc1ccc2c(c1)[C@@H]1C[C@@H](CC(=O)N3CCOCC3)O[C@H](CO)[C@@H]1O2	none (no result: Mtb FBA inh, FadD28 binding, GDH-TPI counter-1, SARS 3CLpro inh)
CCOC(=O)c1[nH]c2ccc(OC)cc2c1NC(=O)CN1CCC2(CC1)OCCO2	Mtb FBA inh 47 | Mtb FBA confirm 134 | GDH-TPI counter-2 104
O=C(C[C@H]1C=C[C@@H](NC(=O)Nc2ccc(C(F)(F)F)cc2)[C@@H](CO)O1)NCc1cc(F)cc(F)c1	none (no result: Mtb FBA inh, FadD28 binding, GDH-TPI counter-1, SARS 3CLpro inh)
Cc1ccc(C(=O)NC(=S)Nc2ccc(-c3ccc(CO)o3)cc2)cc1	none (no result: Mtb BioA inh)
CN1C(=O)c2cc(NC(=O)NC3CCCC3)ccc2OC[C@@H]2O[C@H](CC(=O)NCC3CC3)CC[C@@H]21	none (no result: Mtb FBA inh, FadD28 binding, GDH-TPI counter-1, SARS 3CLpro inh)
CCOC(=O)Nc1nnc(-c2ccc(OC)cc2)s1	Mtb FBA inh 51.9 | Mtb FBA confirm 158.4 | GDH-TPI counter-2 121.0
C[C@H]1CN([C@@H](C)CO)C(=O)Cc2cc(NS(=O)(=O)c3ccc(F)cc3)ccc2O[C@H]1CN(C)S(=O)(=O)c1ccc(Cl)cc1	none (no result: Mtb FBA inh, FadD28 binding, GDH-TPI counter-1, SARS 3CLpro inh)
CC(C)NC(=O)Nc1ccc2c(c1)C(=O)N([C@H](C)CO)C[C@@H](C)[C@H](CN(C)C)O2	none (no result: Mtb FBA inh, FadD28 binding, GDH-TPI counter-1, SARS 3CLpro inh)
CC1CCC2(CC1)NC(=O)N(CC(=O)Nc1ccccc1-c1ccccc1)C2=O (stereo not given)	Mtb FBA inh 54.6 | Mtb FBA confirm inactive | GDH-TPI counter-2 inactive
CCCN(C)C[C@H]1OCCCC[C@@H](C)Oc2ccc(NS(=O)(=O)c3ccccc3)cc2C(=O)N([C@H](C)CO)C[C@H]1C	none (no result: Mtb FBA inh, FadD28 binding, GDH-TPI counter-1, SARS 3CLpro inh)
COC(=O)C(C)NC(=S)N1CCN(c2c(F)cc3c(=O)c(C(=O)O)cn(C4CC4)c3c2OC)CC1C (stereo not given)	Mtb FBA inh 30 (no result: Mtb BioA inh) | Mtb FBA confirm active | GDH-TPI counter-2 active
COc1ccc(NC(=O)N(C)C[C@@H]2Oc3ccc(N(C)C)cc3C(=O)N([C@@H](C)CO)C[C@@H]2C)cc1	none (no result: Mtb FBA inh, FadD28 binding, GDH-TPI counter-1, SARS 3CLpro inh)
c1cncc(-c2noc(-c3cccc4ccccc34)n2)c1	Mtb FBA inh 28.4 | Mtb FBA confirm inactive | GDH-TPI counter-2 19.5
O=C(NC1Cc2ccccc2C1)[C@@H]1[C@@H](CO)[C@@H]2Cn3c(ccc(C4=CCCCC4)c3=O)[C@H]1N2CC1CC1	none (no result: Mtb FBA inh, FadD28 binding, GDH-TPI counter-1, SARS 3CLpro inh)
O=C(N/N=C/c1cc(Br)ccc1O)c1ccncc1	none
CCOc1cccc2cc(-c3csc(NC(=O)CCC(=O)NCCCN4CCC(C)CC4)n3)c(=O)oc12	none (no result: Mtb FBA inh, Mtb BioA inh, FadD28 binding, GDH-TPI counter-1)
N#Cc1c(C(F)(F)F)cc(-c2ccccc2)nc1SCCN1CCOCC1	Mtb FBA inh 46.9 | Mtb FBA confirm inactive | GDH-TPI counter-2 inactive

Screening results from PubChem BioAssay.
